In PubChem BioAssay (NCATS):
Several values for one entry are separate records, joined by “and”; a condition that tells them apart may be missing. Equal values may be shown once. Results filed as inconclusive are left out. Unmarked numbers belong to inactive results. Activity calls are given as the source filed them. Calls follow the shape of the dose curve; as a rule, active = well fitted activation curve with a large enough effect; inconclusive = small, poorly fitted or top-dose-only effect; inactive = no such curve, though single readings can be large or run the other way.

Molecular target: Cellular tumor antigen p53 (Homo sapiens) (UniProt P04637)
Sequence (P04637 whole entry, looked up): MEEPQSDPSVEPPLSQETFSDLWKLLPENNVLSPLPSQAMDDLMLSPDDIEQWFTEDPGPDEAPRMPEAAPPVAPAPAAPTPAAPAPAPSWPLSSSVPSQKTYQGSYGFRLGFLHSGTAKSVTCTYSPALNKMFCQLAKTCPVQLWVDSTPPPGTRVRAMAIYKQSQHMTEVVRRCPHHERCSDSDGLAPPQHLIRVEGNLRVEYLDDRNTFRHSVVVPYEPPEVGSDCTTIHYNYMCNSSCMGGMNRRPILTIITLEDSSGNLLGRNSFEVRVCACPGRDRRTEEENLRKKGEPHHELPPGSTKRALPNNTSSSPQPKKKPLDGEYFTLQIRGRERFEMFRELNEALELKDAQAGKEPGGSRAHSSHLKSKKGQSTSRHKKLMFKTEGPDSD
Assay: Primary qHTS for small molecule compounds that upregulate eGFP-tagged delta133p53alpha (in N-terminal) cells. (AID 2060322); also: nearly all actives have a fitted effect of over 75% in size;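 as to activation: cells pre-induced with doxycycline then dosed without doxycycline; series mostly up to about 56 µM; 0% = DMSO vehicle and 100% = reference activator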
Conditions: NCI-H358 eGFP-delta133p53alpha fluorescence, 24 h; activation: hits give high values
Outline: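 NCI-H358 cells pre-induced 24 h with 10 ng/ml doxycycline for eGFP-delta133p53alpha, plated dox-free and exposed 24 h at 37C to titrated compounds. Fixed, Hoechst-stained; gated GFP peak intensity by laser scanning cytometry, normalized to DMSO (0%) and 57.5 uM 5-azacytidine (100%).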
Potency is read from the fitted curve at half-maximal effect.

Row | SMILES | activation | Potency
1 | O=C(O)C[C@H](O)C[C@H](O)/C=C/c1c(C2CC2)nc2ccccc2c1-c1ccc(F)cc1 | 15.3% | –
2 | NCC(=O)Nc1ccc(-n2nc(C(F)(F)F)cc2-c2ccc3c(ccc4ccccc43)c2)cc1 | -7.41% | –
3 | CCc1nc(-c2cccc(C)c2)c(-c2ccnc(NC(=O)c3ccccc3)c2)s1 | 17.2% | –
4 | COc1cc2c(NC3CCN(CC4CCCCC4)CC3)nc(N3CCCN(C(C)C)CC3)nc2cc1OCCCN1CCCCC1 | – | 43.2 µM (active)
5 | CC(C)N(CCCNC(=O)Nc1ccc(C(C)(C)C)cc1)C[C@H]1O[C@@H](n2ccc3c(N)ncnc32)[C@H](O)[C@@H]1O | -20% and -29.1% | –
6 | Cc1cnc(Nc2cccc(CN3CCOCC3)c2)nc1Nc1cccc(S(=O)(=O)NC(C)(C)C)c1 | 11% | –
7 | C[C@@]1(c2cc(-c3cncnc3)c(F)cc2F)CCSC(N)=N1 | 19.2% and -1.91% | –
8 | CCN(CCO)CCCC(C)Nc1ccnc2cc(Cl)ccc12 (stereo not given) | 3.35% and 25.7% and 0.955% | –
9 | CC(C)N(CCCNC(=O)Nc1ccc(C(C)(C)C)cc1)C[C@H]1O[C@@H](n2cc(Br)c3c(N)ncnc32)[C@H](O)[C@@H]1O | -6.7% | –
10 | CCCCOc1nc(N)c2c(n1)N(Cc1cccc(CN3CCCC3)c1)CC(=O)N2 | 5.73% | –
11 | Nc1ncnc2c1c(-c1cccc(OCc3ccccc3)c1)cn2C1CC(CN2CCC2)C1 (stereo not given) | 26% and 8.59% | –
12 | Cc1nc(C(=O)NCC(=O)O)c(O)c2ccc(Oc3ccccc3)cc12 | 24.6% and -12.3% | –
13 | OCCn1cc(-c2cnc3nnn(Cc4ccc5ncccc5c4)c3n2)cn1 | -13.3% and 3.34% | –
14 | COc1cc(C)c(Sc2cnc(NC(=O)c3ccc(CNC(C)C(C)C)cc3)s2)cc1C(=O)N1CCN(C(C)=O)CC1 (stereo not given) | -11.2% and 19.6% | –
15 | Cc1nnc(C(C)C)n1C1CC2CCC(C1)N2CCC(NC(=O)C1CCC(F)(F)CC1)c1ccccc1 (stereo not given) | -3.82% | –
16 | Cc1nn(C)c(COc2ccc(N3CCN(S(=O)(=O)N(C)C)CC3)cc2)c1-c1cccc2c(CCCOc3cccc4ccccc34)c(C(=O)O)n(CCN3CCOCC3)c12 | -22.8% | –
17 | Cc1cc(C)cc(NC(=O)Cc2ccc(OC(C)(C)C(=O)O)cc2)c1 | -4.3% | –
18 | OC(c1ccc(-c2ccc(CN3CCN(Cc4ccncc4)CC3)cc2)c(F)c1)(C(F)(F)F)C(F)(F)F | -11% | –
19 | Cn1cncc1C(N)(c1ccc(Cl)cc1)c1ccc2c(c1)c(-c1cccc(Cl)c1)cc(=O)n2C (stereo not given) | – | 26.9 µM (active)
20 | CN(C)N(C)C(=O)[C@@]1(Cc2ccccc2)CCCN(C(=O)[C@@H](Cc2c[nH]c3ccccc23)NC(=O)C(C)(C)N)C1 | -17.2% | –

Row | SMILES | activation | Potency
21 | CC(C)(C)NC(=O)Nc1cccc(Nc2ncc(F)c(NC(C)(C)CO)n2)c1 | -4.76% and -4.3% | –
22 | C=C1[C@H](CO)[C@@H](O)C[C@@H]1n1cnc2c(=O)[nH]c(N)nc21 | -3.34% | –
23 | CNC(=O)c1ccc(N2C(=S)N(c3cnc(C#N)c(C(F)(F)F)c3)C(=O)C23CCC3)cc1F | -16.4% and 8.59% | –
24 | Cn1cc(-c2cnn3c(N)c(Br)c([C@@H]4CCCNC4)nc23)cn1 | 3.82% | –
25 | Cc1ccc2nc(NC(=O)CSc3nc4c(c(=O)n3-c3ccccc3)SCC4)sc2c1 | 24.2% and -14.8% | –
26 | CC1(C)Cc2c(-c3ccccc3)c(-c3ccc(Cl)cc3)c(CC(=O)O)n2C1 | -18.1% and -12.4% | –
27 | Cc1cc(Nc2ncnc3ccc(-c4ccc(CNCCS(C)(=O)=O)o4)cc23)ccc1Oc1ccn2ncnc2c1 | 23.7% and 4.3% | –
28 | CCOc1cc2c(c(F)c1OCC)C(=N)N(CC(=O)c1cc(N3CCOCC3)c(OC)c(C(C)(C)C)c1)C2 | -9.71% | –
29 | COc1cc2c(cc1OC)CN(CCc1ccc(NC(=O)c3cccc4c(=O)c5cccc(OC)c5[nH]c34)cc1)CC2 | -17.9% | –
30 | CC(C)C(=O)Nc1ncc(-c2cc(C(F)F)nn2-c2c(Cl)cccc2Cl)s1 | 35.2% and 29.6% | –
31 | O=C(O)Cn1nnc(-c2cc(N3CCC(Oc4cc(F)ccc4Br)CC3)no2)n1 | 22.3% and 6.21% | –
32 | O=C(NC[C@H](O)CN1CCc2ccccc2C1)c1cc(NC2COC2)ncn1 | 11.2% and -21.4% | –
33 | Cn1cc(-c2ccc3nnc(C(F)(F)c4ccc5ncccc5c4)n3n2)cn1 | -10% and 1.43% | –
34 | CCNCc1nc2c(N)nc3ccccc3c2n1CC(C)(C)O | -0.477% | –
35 | COc1cccc(Nc2c(C(N)=O)cnc3c(C)cc(S(=O)(=O)c4cccc(C(=O)N(C)C)c4)cc23)c1 | 11.1% and -9.07% | –
36 | C[C@H]1Oc2cc(cnc2N)-c2c(nn(C)c2C#N)CN(C)C(=O)c2ccc(F)cc21 | 1.43% and -2.96% | –
37 | C=Cc1cc(O)cc2nc(-c3ccc(O)c(F)c3)oc12 | -0.955% | –
38 | CC1(C)CCC(c2ccc(Cl)cc2)=C(CN2CCN(c3ccc(C(=O)NS(=O)(=O)c4ccc(N[C@H](CCN5CCOCC5)CSc5ccccc5)c(S(=O)(=O)C(F)(F)F)c4)cc3)CC2)C1 | – | 26.9 µM (active)
39 | CC(=O)N1CCN(CCOc2ccc(C3CCN(C4=Nn5c(nnc5C(F)(F)F)CC4)CC3)cc2)CC1 | -2.39% | –
40 | CCN(c1cc(-c2ccc(CN3CCOCC3)cc2)cc(C(=O)NCc2c(C)cc(C)[nH]c2=O)c1C)C1CCOCC1 | -17.7% | –
